Over roughly 33,000 sequences, “e-score” has its median near -0.038; the highest 2% begin near 0.33. The sample holds the highest values, similar sequences and a random draw of the others, so the mix is not that of the screen.

The experiment has as its target T1, GST-Rok-C97-191 (Bacillus subtilis subsp. subtilis str. …, UniProt O34857 97-191).
T1 sequence: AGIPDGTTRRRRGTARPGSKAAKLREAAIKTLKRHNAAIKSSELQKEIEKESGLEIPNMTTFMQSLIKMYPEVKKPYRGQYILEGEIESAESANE
The experiment in a line: protein binding microarray; Rok is a gene silencer of Bacillus subtilis; high values mean tight binding. The conditions noted are these: protein: recombinant; tags: GST (pTH5325, pDEST15-Magic modified); dsDNA, one strand shown. The procedure, abridged: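 Each has a 25-mer constant primer and a 35-mer variable part from a de Bruijn sequence of order 10, covering every non-palindromic 8-mer at least 32 times (palindromic 16). Preference for each 8-mer is given as a rank-based, unitless enrichment score (E-score). Its range runs from 0.5 (most favored) to −0.5 (most disfavored).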
Take GATACTAC: the binding signal is 0.313 E-score.

As for GTAATAAC, the binding signal worked out at 0.0936 E-score.

In the case of AGTAAAAA, the binding signal stood at 0.341 E-score.

For AGCGGGAG, the binding signal stood at -0.145 E-score.

Regarding AGTACTTA, the binding signal turned out to be 0.355 E-score.

In the case of CATGGAAA, the binding signal was 0.0212 E-score. In the case of AAATTGAT, the binding signal was 0.0406 E-score. Then AGCTAATC, with 0.102 E-score; and GGAAGTCA, with -0.092 E-score; and CATAGTTC, with 0.168 E-score. To AATTACAG belongs 0.249 E-score; to AAAGTAGT, 0.328 E-score; to AAATTTAG, 0.242 E-score. GGTAGTAA: the binding signal is 0.396 E-score. Regarding CATTGTAC, the binding signal stood at 0.109 E-score.

In the case of ATAGTAGG, the binding signal was determined as 0.329 E-score.

Regarding ACAGCCGA, the binding signal was -0.00523 E-score.

GAAAAATA: the binding signal amounted to 0.273 E-score. Take CATTCGAA: the binding signal was found to be 0.101 E-score. Turning to CATATGGA, the binding signal was 0.0214 E-score. With ATAGTATG, the binding signal came out at 0.316 E-score.

In the case of ATGAAAGC, the binding signal came out at -0.0998 E-score. For the sequence AACGGGCT, the binding signal came out at -0.138 E-score. To CTAGTTGC belongs 0.23 E-score; to TAGATAAA, 0.292 E-score. As for CAGTAGTA, the binding signal came to 0.362 E-score. On to GACTCGTA, for which the binding signal worked out at -0.148 E-score.

As to ATGATATA, the binding signal turned out to be 0.386 E-score. CAGATACA: the binding signal was 0.146 E-score. For the sequence TCACTAAA, the binding signal was found to be 0.164 E-score.

As for AGCATAAG, the binding signal turned out to be -0.133 E-score. As to CCAGTTGA, the binding signal was found to be -0.091 E-score. Regarding AGTCCTCC, the binding signal is -0.0852 E-score.

For the sequence GTAGTGCA, the binding signal came to 0.015 E-score. To ATGCGCGG belongs -0.168 E-score. Regarding TACTATAA, the binding signal amounted to 0.408 E-score. With CCAGTAGA, the binding signal was 0.176 E-score. In the case of ACCTTGCT, the binding signal was -0.156 E-score. With CCATGCTA, the binding signal is 0.153 E-score.

As for CTAATATA, the binding signal is 0.36 E-score. For the sequence AATTAGTG, the binding signal is 0.28 E-score. On to GTTATATA, for which the binding signal was determined as 0.31 E-score.

On to AACATCAT, for which the binding signal was 0.00751 E-score.

Consider ATGAATCA, for which the binding signal was -0.0987 E-score. Consider ATCGCCGC, for which the binding signal was found to be -0.0266 E-score. CAGTGGGA: the binding signal came out at -0.131 E-score. Then ATCTAGTC, with 0.287 E-score; and CCAAATAC, with 0.137 E-score; and ACTTCCGG, with -0.139 E-score. With AATATAAC, the binding signal was determined as 0.205 E-score. Consider AACAACTA, for which the binding signal amounted to 0.266 E-score. As to ACCGGTAG, the binding signal was determined as 0.335 E-score. As to CTGTACAA, the binding signal is 0.0696 E-score. To TACAATAA belongs 0.108 E-score. Turning to AAATAGAT, the binding signal turned out to be 0.343 E-score. As to CAACTAGC, the binding signal came out at 0.214 E-score. In the case of ACAGGTTC, the binding signal was -0.0931 E-score. CACTACCG: the binding signal turned out to be 0.065 E-score.

Take GATATAAA: the binding signal is 0.34 E-score.

For ATTGGTAC, the binding signal was determined as 0.278 E-score. Then CAATACCG, with 0.121 E-score; and AAACTCTT, with 0.063 E-score; and CAACCATC, with -0.0304 E-score. Then AAGCGGGG, with -0.141 E-score; and CCGTACTA, with 0.201 E-score; and AGAATGCG, with 0.105 E-score.

For CTATATCC, the binding signal was 0.17 E-score. Consider ATAGTGTA, for which the binding signal amounted to 0.346 E-score. With AAGTCTAA, the binding signal was -0.0843 E-score. Regarding AACTAACT, the binding signal was determined as 0.352 E-score.

ATATACAT: the binding signal came to 0.288 E-score. Then AGTACTAG, with 0.334 E-score; and CCTGAAAC, with -0.0142 E-score. As for GGTATCTA, the binding signal was 0.23 E-score. In the case of TAACTAGA, the binding signal was 0.247 E-score. On to AATAGTAC, for which the binding signal was found to be 0.293 E-score.

Turning to CTTATATA, the binding signal stood at 0.321 E-score. For the sequence ACATATGT, the binding signal is 0.4 E-score. On to GAGTACAA, for which the binding signal turned out to be 0.136 E-score. In the case of GAGGGAAC, the binding signal stood at -0.0649 E-score.

Take AATGATCA: the binding signal was 0.156 E-score. Turning to GAATGGTC, the binding signal was -0.121 E-score. Then AATCTGTG, with -0.0756 E-score; and AGCTCGTA, with 0.00298 E-score. With AATATGTA, the binding signal amounted to 0.375 E-score. As to GAACATAA, the binding signal came out at 0.144 E-score. With GCTATATA, the binding signal came out at 0.355 E-score. As for GTTAACGA, the binding signal is 0.0428 E-score. Turning to ACGTTCGG, the binding signal worked out at 0.0487 E-score. Consider AATCTAAG, for which the binding signal is 0.234 E-score. As for ATATTTAG, the binding signal was 0.201 E-score.

For the sequence GTCTGACA, the binding signal turned out to be -0.163 E-score. For AGTCTTGC, the binding signal was 0.0754 E-score. As for CGGCACTC, the binding signal came to -0.0669 E-score. Then GTAGTAAA, with 0.338 E-score; and CAAAATCG, with 0.0988 E-score; and GCCTTCGC, with -0.0744 E-score.

In the case of CAGAAACG, the binding signal was -0.0943 E-score. ACGTACGG: the binding signal was 0.0152 E-score. Turning to AATTCTAT, the binding signal was found to be 0.286 E-score. Take CAAAGAAC: the binding signal was 0.232 E-score. For the sequence GCTCGTAA, the binding signal was 0.0484 E-score. For AGACAGTA, the binding signal is 0.0933 E-score. On to ATTTTCTA, for which the binding signal was determined as 0.379 E-score.

With GAAATACC, the binding signal is 0.289 E-score. Consider AAACTAGC, for which the binding signal is 0.337 E-score. For the sequence CACGTATA, the binding signal was 0.228 E-score. Then ATAAATAC, with 0.287 E-score; and CTCTATAA, with 0.0363 E-score. To GGATAGAA belongs 0.195 E-score; to CATTAACC, -0.0128 E-score.

Take ATTTTCCA: the binding signal is 0.105 E-score.

For ATGTATAC, the binding signal worked out at 0.308 E-score.

For the sequence CTTAACTA, the binding signal was found to be 0.273 E-score. GTAGTTTA: the binding signal stood at 0.423 E-score. In the case of GAGCTTGA, the binding signal turned out to be -0.0815 E-score. Then GCTGGTTA, with 0.0982 E-score; and CAATTATA, with 0.291 E-score. As to ACCAGACG, the binding signal is -0.153 E-score.

As to GATAATAC, the binding signal amounted to 0.21 E-score. ATTTTTAA: the binding signal was found to be 0.146 E-score.

On to GAAAAACA, for which the binding signal was 0.0708 E-score.

For the sequence ACTAACAC, the binding signal was found to be 0.0585 E-score. As for AGATATCA, the binding signal amounted to 0.0773 E-score. Then AATGTAAT, with 0.398 E-score; and GTATAGTA, with 0.25 E-score; and CACGATCA, with -0.0988 E-score. On to CAAATTTA, for which the binding signal was 0.31 E-score. Regarding AGCTCGCA, the binding signal was -0.0853 E-score. To AAACATAT belongs 0.276 E-score. Take CATGTCCG: the binding signal was 0.0905 E-score.

As to AATTTCGC, the binding signal was 0.151 E-score.

With GCAAACAA, the binding signal turned out to be -0.173 E-score. For AAGTAGAA, the binding signal was found to be 0.363 E-score. Then ATAGAAAC, with 0.326 E-score; and GAGTTATA, with 0.213 E-score.

GTTAGTTA: the binding signal worked out at 0.325 E-score. Regarding AGAACTAC, the binding signal turned out to be 0.369 E-score.

As to CTGGCGAC, the binding signal is -0.196 E-score. AAGTGGCC: the binding signal was -0.135 E-score. Take AGTATATG: the binding signal came to 0.264 E-score. For the sequence GATATCGA, the binding signal was 0.223 E-score. Then GCTTTCAA, with -0.116 E-score; and CAATTGTA, with 0.251 E-score. In the case of GCACTACC, the binding signal was 0.0373 E-score.

For CGTGTAAC, the binding signal turned out to be 0.0552 E-score. With ATAAATAA, the binding signal was determined as 0.269 E-score. Take AAAACAAC: the binding signal is 0.116 E-score. With AAATTTCT, the binding signal was 0.203 E-score. In the case of TATAAAAA, the binding signal was 0.244 E-score. To GAAATGCA belongs -0.0957 E-score; to ATACTGAA, 0.0579 E-score. As for CGAAAACA, the binding signal stood at 0.348 E-score. For the sequence GAGGAACA, the binding signal was -0.114 E-score.

As for AAAAAATA, the binding signal was 0.323 E-score. Then AAAACTAC, with 0.433 E-score. Then CACGTAGA, with -0.0653 E-score; and AACTACTC, with 0.363 E-score. With ATATGGTA, the binding signal worked out at 0.331 E-score. GGGTAGAA: the binding signal worked out at 0.384 E-score. With ACTCGTTA, the binding signal stood at 0.225 E-score. Then CAAGAACC, with -0.0441 E-score.

Regarding AAAACCGA, the binding signal was 0.0507 E-score. To ACATACGC belongs -0.0272 E-score; to AGTTCTAT, 0.242 E-score; to AATAGGGT, 0.0409 E-score. To ACGCCAAA belongs -0.128 E-score; to ACATGTAC, 0.331 E-score; to CGAATCTA, 0.256 E-score.

ATAGGTTA: the binding signal is 0.162 E-score. For AAGAACTT, the binding signal amounted to -0.176 E-score. As for AGCTACCC, the binding signal was 0.025 E-score.

The record behind these values is article PMC6212790, “How bacterial xenogeneic silencer rok distinguishes foreign from self DNA in its resident genome”.
